Laboratory results from PubChem BioAssay AID1159580 (chemical genetic matrix, 2015).
Hit rate of the full screen: of about 5,500 compounds, about 2,000 (36%) were called active. About 18% were inconclusive and are not listed. No stated cut-off is given here; in the data, active means normalized growth mostly below about 0.91 (no sharp cut-off); inconclusive means no clear call, values can overlap the other calls; inactive means mostly above about 0.92. The list shows a part of the results.

Assay: chemical genetic growth profiling, strain panel (AID 1159580);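 further: tested at 20 µM; growth read once vehicle control cultures reached saturation at 30 °C; 1 = growth at the plate median or of vehicle wells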
Conditions: growth OD
[1] = S. cerevisiae deletion strains, locus YAL013W, strain DEP1, stronger effect = lower value
[2] = S. cerevisiae deletion strains, locus YBR229C, strain ROT2, stronger effect = lower value
[3] = S. cerevisiae deletion strains, locus YDL101C, strain DUN1, stronger effect = lower value
[4] = S. cerevisiae deletion strains, locus YDR150W, strain NUM1, stronger effect = lower value
[5] = S. cerevisiae deletion strains, locus YEL061C, strain CIN8, stronger effect = lower value
[6] = S. cerevisiae deletion strains, locus YGR078C, strain PAC10, stronger effect = lower value
[7] = S. cerevisiae deletion strains, locus YHR030C, strain SLT2, stronger effect = lower value
[8] = S. cerevisiae deletion strains, locus YHR087W, strain rtc3, stronger effect = lower value
[9] = S. cerevisiae deletion strains, locus YJL187C, strain SWE1, stronger effect = lower value
[10] = S. cerevisiae deletion strains, locus YJR043C, strain POL32, stronger effect = lower value
[11] = S. cerevisiae deletion strains, locus YJR075W, strain HOC1, stronger effect = lower value
[12] = S. cerevisiae deletion strains, locus YLR039C, strain RIC1, stronger effect = lower value
[13] = S. cerevisiae deletion strains, locus YLR058C, strain SHM2 (second series), stronger effect = lower value
[14] = S. cerevisiae deletion strains, locus YLR085C, strain ARP6, stronger effect = lower value
[15] = S. cerevisiae deletion strains, locus YLR262C, strain YPT6, stronger effect = lower value
[16] = S. cerevisiae deletion strains, locus YML094W, strain GIM5, stronger effect = lower value
[17] = S. cerevisiae deletion strains, locus YMR219W, strain ESC1, stronger effect = lower value
[18] = S. cerevisiae deletion strains, locus YMR263W, strain SAP30, stronger effect = lower value
[19] = S. cerevisiae deletion strains, locus YNL153C, strain GIM3, stronger effect = lower value
[20] = S. cerevisiae deletion strains, locus YNL298W, strain CLA4 (second series), stronger effect = lower value
[21] = S. cerevisiae deletion strains, locus YNL322C, strain KRE1, stronger effect = lower value
[22] = S. cerevisiae deletion strains, locus YNR030W, strain Alg12, stronger effect = lower value
[23] = S. cerevisiae deletion strains, locus YPL055C, strain LGE1, stronger effect = lower value
[24] = S. cerevisiae deletion strains, locus YPL241C, strain CIN2, stronger effect = lower value
[25] = S. cerevisiae deletion strains, locus YPR135W, strain CTF4, stronger effect = lower value
[26] = S. cerevisiae strains, strain wild type, stronger effect = lower value
[27] = S. cerevisiae deletion strains, locus YOL006C, strain TOP1, stronger effect = lower value

Measured: normalized growth

FC(F)(F)c1cc(-c2ccco2)nc2cc(-c3ccco3)nn12
active: [1] 0.869 | [2] 0.908 | [10] 0.881 | [12] 0.729 | [18] 0.899 | [22] 0.798 | [24] 0.844 | [25] 0.594
inactive: S. cerevisiae deletion strains, locus YCL061C, strain MRC1, stronger effect = lower value 0.98 | [3] 0.972 | [4] 0.889 | [5] 0.97 | [6] 0.958 | [7] 0.722 | [8] 0.935 | [9] 0.973 | [11] 0.903 | [13] 0.96 | [14] 0.829 | [15] 0.883 | [16] 0.889 | [17] 1 | [19] 0.949 | [20] 0.859 | [21] 0.997 | [23] 0.851 | [26] 0.988

FC(F)(F)c1c2c(nc3cc(-c4ccco4)nn13)CCC2
active: [7] 0.702 | S. cerevisiae deletion strains, locus YLR113W, strain HOG1, stronger effect = lower value 0.802
inactive: S. cerevisiae deletion strains, locus YAR019C, strain CDC15, stronger effect = lower value 0.965 | S. cerevisiae deletion strains, locus YBL105C, strain PKC1, stronger effect = lower value 0.973 | S. cerevisiae deletion strains, locus YBR135W, strain CKS1, stronger effect = lower value 0.964 | S. cerevisiae deletion strains, locus YBR136W, strain MEC1, stronger effect = lower value 0.971 | S. cerevisiae deletion strains, locus YBR160W, strain CDC28, stronger effect = lower value 0.975 | S. cerevisiae deletion strains, locus YDL017W, strain CDC7, stronger effect = lower value 0.971 | S. cerevisiae deletion strains, locus YDL028C, strain MPS1, stronger effect = lower value 0.971 | [3] 0.967 | S. cerevisiae deletion strains, locus YDL108W, strain KIN28, stronger effect = lower value 0.967 | S. cerevisiae deletion strains, locus YDL132W, strain cdc53, stronger effect = lower value 0.96 | S. cerevisiae deletion strains, locus YDL214C, strain PRR2, stronger effect = lower value 0.9 | S. cerevisiae deletion strains, locus YDR052C, strain DBF4, stronger effect = lower value 0.966 | S. cerevisiae deletion strains, locus YDR054C, strain cdc34, stronger effect = lower value 0.952 | S. cerevisiae deletion strains, locus YDR226W, strain ADK1, stronger effect = lower value 0.968 | S. cerevisiae deletion strains, locus YDR477W, strain SNF1, stronger effect = lower value 0.882 | S. cerevisiae deletion strains, locus YER123W, strain YCK3, stronger effect = lower value 0.858 | S. cerevisiae deletion strains, locus YER133W, strain GLC7, stronger effect = lower value 0.912 | S. cerevisiae deletion strains, locus YFL009W, strain cdc4, stronger effect = lower value 0.968 | S. cerevisiae deletion strains, locus YFL029C, strain CAK1, stronger effect = lower value 0.96 | S. cerevisiae deletion strains, locus YFR003C, strain YPI1, stronger effect = lower value 0.976 | S. cerevisiae deletion strains, locus YFR019W, strain FAB1, stronger effect = lower value 0.959 | S. cerevisiae deletion strains, locus YFR028C, strain CDC14, stronger effect = lower value 0.969 | S. cerevisiae deletion strains, locus YGR040W, strain KSS1, stronger effect = lower value 0.875 | S. cerevisiae deletion strains, locus YGR052W, strain FMP48, stronger effect = lower value 0.942 | S. cerevisiae deletion strains, locus YGR092W, strain DBF2, stronger effect = lower value 0.815 | S. cerevisiae deletion strains, locus YHR079C, strain IRE1, stronger effect = lower value 0.891 | S. cerevisiae deletion strains, locus YHR082C, strain KSP1, stronger effect = lower value 0.896 | S. cerevisiae deletion strains, locus YHR205W, strain SCH9, stronger effect = lower value 0.825 | S. cerevisiae deletion strains, locus YIL147C, strain SLN1, stronger effect = lower value 0.971 | S. cerevisiae deletion strains, locus YJL095W, strain BCK1, stronger effect = lower value 0.819 | S. cerevisiae deletion strains, locus YJL128C, strain PBS2, stronger effect = lower value 0.92 | S. cerevisiae deletion strains, locus YJL157C, strain FAR1, stronger effect = lower value 0.869 | S. cerevisiae deletion strains, locus YJR016C, strain ILV3, stronger effect = lower value 0.973 | S. cerevisiae deletion strains, locus YJR066W, strain TOR1 (second series), stronger effect = lower value 0.987 | S. cerevisiae deletion strains, locus YJR066W, strain TOR1, stronger effect = lower value 0.833 | S. cerevisiae deletion strains, locus YKL048C, strain ELM1, stronger effect = lower value 0.941 | S. cerevisiae deletion strains, locus YKL067W, strain YNK1, stronger effect = lower value 0.879 | S. cerevisiae deletion strains, locus YKL101W, strain HSL1, stronger effect = lower value 0.928 | S. cerevisiae deletion strains, locus YKL193C, strain SDS22, stronger effect = lower value 0.959 | S. cerevisiae deletion strains, locus YKL203C, strain TOR2, stronger effect = lower value 0.901 | S. cerevisiae deletion strains, locus YLR133W, strain CKI1, stronger effect = lower value 0.884 | S. cerevisiae deletion strains, locus YLR403W, strain SFP1, stronger effect = lower value 0.855 | S. cerevisiae deletion strains, locus YML070W, strain DAK1, stronger effect = lower value 0.906 | S. cerevisiae deletion strains, locus YMR001C, strain CDC5, stronger effect = lower value 0.966 | S. cerevisiae deletion strains, locus YMR205C, strain PFK2 (second series), stronger effect = lower value 0.891 | S. cerevisiae deletion strains, locus YMR277W, strain FCP1, stronger effect = lower value 0.963 | S. cerevisiae deletion strains, locus YNL006W, strain LST8, stronger effect = lower value 0.97 | S. cerevisiae deletion strains, locus YNL020C, strain ARK1, stronger effect = lower value 0.851 | S. cerevisiae deletion strains, locus YNL161W, strain CBK1, stronger effect = lower value 0.974 | S. cerevisiae deletion strains, locus YNL183C, strain NPR1, stronger effect = lower value 0.816 | S. cerevisiae deletion strains, locus YNL207W, strain RIO2, stronger effect = lower value 0.96 | S. cerevisiae deletion strains, locus YNL222W, strain SSU72, stronger effect = lower value 0.97 | S. cerevisiae deletion strains, locus YNL307C, strain MCK1 (second series), stronger effect = lower value 0.861 | S. cerevisiae deletion strains, locus YOL078W, strain AVO1, stronger effect = lower value 0.961 | S. cerevisiae deletion strains, locus YOL136C, strain PFK27, stronger effect = lower value 0.884 | S. cerevisiae deletion strains, locus YOR061W, strain CKA2, stronger effect = lower value 0.865 | S. cerevisiae deletion strains, locus YOR119C, strain RIO1, stronger effect = lower value 0.921 | S. cerevisiae deletion strains, locus YOR231W, strain MKK1, stronger effect = lower value 0.883 | S. cerevisiae deletion strains, locus YOR329C, strain SCD5, stronger effect = lower value 0.976 | S. cerevisiae deletion strains, locus YPL031C, strain PHO85, stronger effect = lower value 0.869 | S. cerevisiae deletion strains, locus YPL153C, strain RAD53, stronger effect = lower value 0.889 | S. cerevisiae deletion strains, locus YPL204W, strain HRR25, stronger effect = lower value 0.87 | S. cerevisiae deletion strains, locus YPL209C, strain IPL1, stronger effect = lower value 0.972 | S. cerevisiae deletion strains, locus YPL256C, strain CLN2, stronger effect = lower value 0.891 | S. cerevisiae deletion strains, locus YPR025C, strain CCL1, stronger effect = lower value 0.968 | S. cerevisiae deletion strains, locus YPR106W, strain ISR1, stronger effect = lower value 0.959 | S. cerevisiae deletion strains, locus YPR111W, strain DBF20, stronger effect = lower value 0.958 | S. cerevisiae deletion strains, strain NNK1, stronger effect = lower value 0.959 | S. cerevisiae deletion strains, strain TSCII, stronger effect = lower value 0.969

Cc1cc(C(F)(F)F)n2nc(-c3ccc(C(C)(C)C)cc3)cc2n1
inactive: [1] 0.996 | [2] 1.02 | [3] 0.983 | [4] 0.965 | [5] 0.993 | [6] 1.01 | [7] 0.963 | [8] 1.01 | [10] 1.01 | [11] 0.994 | [12] 0.965 | [13] 1 | [14] 0.899 | [15] 0.964 | [16] 0.958 | [17] 0.999 | [18] 1.05 | S. cerevisiae deletion strains, locus YMR307W, strain GAS1, stronger effect = lower value 0.868 | [19] 1.01 | [20] 0.98 | [21] 0.988 | [22] 0.976 | [27] 0.984 | [23] 1.06 | [24] 0.902 | [25] 1.08 | [26] 0.986

FC(F)(F)c1cc(-c2ccc(Cl)cc2)nc2cc(C3CC3)nn12
inactive: [1] 1.03 | [2] 1.01 | [3] 1.03 | [4] 0.99 | [5] 1 | [6] 1.03 | [7] 1.16 | [8] 1.02 | [9] 1.01 | [10] 1.04 | [11] 1.01 | [12] 1.01 | [13] 1.02 | [14] 1.05 | [15] 1.06 | [16] 1.02 | [17] 1.01 | [18] 1.01 | [19] 1.02 | [20] 1.05 | [21] 1.02 | [22] 1.01 | [27] 1.08 | [23] 1.03 | [24] 1.02 | [25] 1.15 | [26] 0.997
